The record followed here is PubChem BioAssay (Tox21).

Records with an inconclusive call do not appear. A call without a number means that no potency is given here. A number with no mark means an inactive call. Activity calls are given as the source filed them. Calls follow the shape of the full dose curve.

The nature of this test: p53 small molecule agonists, cell-based qHTS assay with rat liver microsomes (AID 1963578). To be noted: HCT-116 p53RE-bla, beta-lactamase ratio, 16 h; series mostly up to 66 µM. An excerpt:
U.S. Tox21 Program National Center for Advancing Translational Sciences [NCATS] Division of Preclinical Innovation [DPI] U.S. Environmental Protection Agency [EPA] National Institutes of Environmental Health Sciences [NIEHS] National Toxicology Program [NTP] U.S. Food and Drug Administration [FDA] Tox21 Assay Overview: p53, a tumor suppressor protein, is activated following cellular insult, including DNA damage and other cellular stresses. The activation of p53 regulates cell fate by inducing DNA repair, cell cycle arrest, apoptosis, or cellular senescence. The activation of p53, therefore, is a good indicator of DNA damage and other cellular stresses. […] The activation of the reporter gene under culture conditions can be detected by fluorescence intensity. This cell line was used to screen the Tox21 10K compound library in the condition of presence of rat liver microsomes and to identify agonists that activate the p53 signaling pathway after in vitro metabolic activation (Ooka et al., Archive of Toxicology 96:1975-1987, 2022).
Tox21 Assay Protocol Summary: The p53RE-bla cells were dispensed at 4,000cells/3ul/well in 1536-well black-clear bottom plates. After the assay plates were incubated at 37 C, 5% CO2 incubator for 5 hours, 23 nL of compounds dissolved in DMSO, positive controls or DMSO only was transferred to the assay plate. Following compound addition, 3 uL of rat liver microsomes (Molecular Toxicology, Boone, NC) at final concentration of 0.5 mg/mL and 1uL of Beta-Nicotinamide adenine dinucleotide 2-phosphate (NADPH) at final concentration of 0.5 mg/mL were transferred to the assay plate. The plates were incubated at 37 C for 16 hours. 1 uL of LiveBLAzer detection mixture was added to each well and the plates were incubated at room temperature in the dark for 2 h.
For orientation: In qHTS, concentration-response curves come from the screen itself.
Regarding `Nc1c2c(nc3c1CCC3)CCCC2`, the Potency entry is “inactive”.

Consider `COc1ccc(-c2coc3cc(O)ccc3c2=O)cc1`, for which the Potency entry was “inactive”.

`COc1cc(N)c(Cl)cc1C(=O)NC1CCN(CCCOc2ccc(F)cc2)CC1OC` (stereo not given): the Potency entry is “inactive”. On the same count and under the same terms, next, `C=CC1CO1` (stereo not given): “inactive”. Consider `COc1ccc2nc(NC(=O)Nc3ccccc3)sc2c1`, for which the Potency result is “inactive”. Same read-out and setting: next, `COc1ccc2c(c1OC)C(=O)O[C@@H]2[C@H]1c2c(cc3c(c2OC)OCO3)CCN1C`: “inactive”; `Nc1cc(C(=O)O)ccc1Cl`: “inactive”; `O=C1c2cccc(O)c2C(=O)c2c(O)cc(CO)cc21`: “inactive”. `CCCCCCCCCCOCC(O)CN` (stereo not given): the Potency result is “inactive”. Regarding `CCOc1cccc(N)c1`, the Potency result was “inactive”. Still for that read-out and setting: the same measure for `CCCCOC(=O)CC`: “inactive”; for `CN1CCC(=C2c3ccccc3CC(=O)c3sccc32)CC1`: “inactive”; for `Cc1c(N)cccc1Cl`: “inactive”.

As to `CCCCCCCCCC#N`, the Potency result was “inactive”.

As to `Nc1ccc(C(=O)Oc2ccccc2)c(O)c1`, the Potency result was “inactive”. `O=C1c2ccccc2S(=O)(=O)N1CCCCN1CCN(c2ncccn2)CC1`: the Potency entry is “inactive”.

As for `CC1(C)Cc2cccc(N)c2O1`, the Potency entry is “inactive”. Same read-out and setting: the same measure for `CCCCN(CCCC)CCCOC(=O)c1ccc(N)cc1`: “inactive”; for `CCN(CC)C(=O)Nc1ccc(OCC(O)CNC(C)(C)C)c(C(C)=O)c1` (stereo not given): “inactive”; for `c1ccc(COCc2ccccc2)cc1`: “inactive”. As for `CCCSS/C(CCO)=C(\C)N(C=O)Cc1cnc(C)nc1N`, the Potency result is “inactive”. As for `O=C1c2ccccc2C(=O)c2cc(Cl)ccc21`, the activation was 1.77% [at 5.99 µM]. Regarding `C=CC(=C)CC/C=C(\C)CCC=C(C)C`, the activation was 0.56% [at 13.6 µM]. Regarding `O=C(O)C(Cc1cc(I)c(O)c(I)c1)c1ccccc1` (stereo not given), the Potency result is “inactive”. In the case of `CC(C)OCC1CO1` (stereo not given), the Potency entry was “inactive”. Consider `OCC(O)c1ccccc1` (stereo not given), for which the Potency result is “inactive”. On the same count and under the same terms, the same measure for `COC(=O)CS`: “inactive”.

In the case of `CN=C(N)NC(=O)Nc1c(C)cccc1C`, the Potency entry was “inactive”. Take `CC(=O)c1ccc2ccc3ccccc3c2c1`: the Potency result was “inactive”. For the compound `O=C1O[C@@H]2[C@@H](O)[C@H](O)O[C@@H]2[C@H]1O`, the Potency result is “inactive”. The same measure, in the same setting: the same measure for `O=C(CCCCC(=O)Nc1c(I)cc(I)c(C(=O)O)c1I)Nc1c(I)cc(I)c(C(=O)O)c1I`: “inactive”; for `CCCCCCCCOC(C)=O`: “inactive”; for `CC1CCC(C(C)CS)CC1S` (stereo not given): “inactive”. On the same count and under the same terms, the same measure for `C=C(C)C1CC=C(C)C(O)C1` (stereo not given): “inactive”. Turning to `S=C(SSSSSSC(=S)N1CCCCC1)N1CCCCC1`, the activation was -7.65% [at 13.6 µM]. Consider `Nc1c(Cl)cc(Cl)cc1Cl`, for which the Potency result is “inactive”.

`CCc1cc(Cc2cc(CC)cc(C(C)(C)C)c2O)c(O)c(C(C)(C)C)c1`: the Potency entry is “inactive”. For `c1cc[nH]c1`, the Potency result is “inactive”. Still for that read-out and setting: the same measure for `OCCN(CCO)c1cccc(Cl)c1`: “inactive”; for `COc1cc(OC)cc(OC)c1`: “inactive”.
